The nature of experiment [1]: Confirmatory qHTS for VERO E6 Cytotoxicity Assay: Counterscreen for SARS-CoV-2 CPE Assay (AID 1508605). Note: % is set by controls: 0 for no effect and ±100 for the full control effect; nearly all actives have a fitted effect of over 60% in size. On the technique in general: qHTS replaces the single test concentration by a dilution series.
A short description of experiment [2]: qHTS profiling of the MIPE4 collection as inhibitors of Plasmodium falciparum (3D7) proliferation (AID 743344; call rule not given here;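 note: scaled between DMSO vehicle wells and 0.29 µM artemisinin as full inhibition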). To be noted: P. falciparum 3D7 in erythrocytes, SYBR Green DNA fluorescence, 72 h; at 28.5 µM (top of the series) unless noted. In a few lines: (§1)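 Erythrocytes infected with P. falciparum (0.3% parasitemia, 2.5% hematocrit) incubated with compounds 72 h at 37 C, 5% CO2. Lysis with saponin/Triton buffer containing SYBR Green I, overnight at room temperature in the dark; DNA fluorescence (485/535 nm) normalised to 0.29 uM artemisinin and DMSO.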

A short description of experiment [3]: qHTS profiling of the MIPE4 collection as inhibitors of Plasmodium falciparum (DD2) proliferation (AID 743345; call rule not given here). To be noted: P. falciparum Dd2 in erythrocytes, SYBR Green DNA, 72 h; at 28.5 µM (top of the series) unless noted. In a few lines:
as §1

Experiment [4] in a line: qHTS profiling of the MIPE4 collection as inhibitors of Plasmodium falciparum (DD2) proliferation (Rep 2) (AID 743346; call rule not given here). To be noted: P. falciparum Dd2 in erythrocytes, SYBR Green DNA, 72 h; at 28.5 µM (top of the series) unless noted. In a few lines: as §1
Experiment [5] can be described thus: qHTS for Inhibitors of the Functional Ribonucleoprotein Complex (vRNP) of Lassa (LASV) Arenavirus: LASV Primary Screen - GLuc reporter signal (AID 1347082; calls by dose curve; tested in HEK293 reporter line; note: % is set by controls: 0 for no effect and ±100 for the full control effect; nearly all actives have a fitted effect of over 60% in size).
A short description of experiment [6]: qHTS for Inhibitors of the Functional Ribonucleoprotein Complex (vRNP) of Lassa (LASV) Arenavirus: Viability assay - alamar blue signal for LASV Primary Screen (AID 1347083; calls by dose curve; tested in HEK293 reporter line; note: % is set by controls: 0 for no effect and ±100 for the full control effect; nearly all actives have a fitted effect of over 80% in size).
Experiment [7] is described as follows: qHTS for Inhibitors of the Functional Ribonucleoprotein Complex (vRNP) of Lymphocytic Choriomeningitis Arenaviruses (LCMV): Viability assay - alamar blue signal for LCMV Primary Screen (AID 1347085; calls by dose curve; tested in HEK293 reporter line; note: % is set by controls: 0 for no effect and ±100 for the full control effect; nearly all actives have a fitted effect of over 80% in size).
For experiment [8], the target named is Nucleoprotein (Lymphocytic choriomeningitis virus (strain Armstrong)) (UniProt P09992). Kind of experiment: qHTS for Inhibitors of the Functional Ribonucleoprotein Complex (vRNP) of Lymphocytic Choriomeningitis Arenaviruses (LCMV): LCMV Primary Screen - GLuc reporter signal (AID 1347086). Note: % is set by controls: 0 for no effect and ±100 for the full control effect; nearly all actives have a fitted effect of over 70% in size.
Experiment [9] in a line: Primary qHTS for inhibitors of SARS-S pseudo-typed particle cell entry (AID 1479145). For activity change, negative = inhibition: % is set by controls: 0 for no effect and ±100 for the full control effect. Note: nearly all actives have a fitted effect of over 45% in size.
Experiment [10] is described as follows: Primary qHTS for Huh7 cytotoxicity: counterscreen for inhibitors of MERS-S pseudotyped particle cell entry (AID 1479147). The conditions noted are these: outcome: dose series up to 57.1 µM unless noted.
Experiment [11] can be described thus: Primary qHTS for inhibitors of MERS-S pseudo-typed particle cell entry (AID 1479149). Note: nearly all actives have a fitted effect of over 60% in size.
A short description of experiment [12]: Primary qHTS for Vero E6 cytotoxicity: counterscreen for inhibitors of SARS-S pseudo-typed particle cell entry (AID 1479150). For activity change, negative = cytotoxicity: % is set by controls: 0 for no effect and ±100 for the full control effect. The conditions noted are these: outcome: dose series up to 57.1 µM unless noted.
A short description of experiment [13]: Cytotoxicity counterscreen for inhibitors of SARS-CoV-2 cell entry (AID 1645845). For activity change, negative = cytotoxicity: % is set by controls: 0 for no effect and ±100 for the full control effect. Note: nearly all actives have a fitted effect of over 50% in size. The method, boiled down:
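48 h compound treatment (after 1 h preincubation), HEK293-ACE2 cells, 37 C/5% CO2; ATP luminescence endpoint; normalized to cell wells and media blanks.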
A general note: The purpose of a counterscreen is to sort out artefacts and off-target activity.

Experiment [14] can be described thus: Primary qHTS to identify inhibitors of SARS-CoV-2 cell entry (AID 1645846). Note: nearly all actives have a fitted effect of over 45% in size. To be noted: activity change, negative = inhibition: at 57.1 µM (top of the series) unless noted. The method, boiled down: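 Entry measured by luciferase signal 48 h after adding SARS-CoV-2-S pseudotyped MLV particles to HEK293-ACE2 cells preincubated 1 h with compounds. Normalisation: bald particles and spike particles.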

Experiment [15] is described as follows: VSVG counterscreen qHTS to identify inhibitors of SARS-CoV-2 cell entry (AID 1645847). Note: potency is the fitted concentration of half-maximal effect; nearly all actives have a fitted effect of over 65% in size. In a few lines: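 Luminescence read after 48 h infection at 37 C with VSV-G-pseudotyped MLV particles, following 1 h compound exposure of Expi293F cells stably expressing human ACE2; scaled between bald particle and VSV-G particle wells.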
Experiment [16] addresses Nuclear receptor subfamily 1 group I member 3 (Homo sapiens) (UniProt Q14994). Kind of experiment: Primary qHTS for antagonist of constitutive androstane receptor (CAR) against the NCATS DSHEA and TCM libraries (AID 1794836; active = well fitted curve in the direction sought with a large enough effect;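 note: HepG2 cells stably expressing hCAR with CYP2B6 luciferase reporter stimulated by CITCO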). The method, boiled down:
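Antagonist mode: CAR reporter luminescence (ONE-Glo) in HepG2-CYP2B6-hCAR cells stimulated with 48 uM CITCO (final) over 24 h at 37 C, compounds titrated; viability read first by CellTiter-Fluor fluorescence.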

Results filed as inconclusive are left out. Calls of active or inactive are those of the source. Unless noted, calls come from the whole dose curve.

Nucleoprotein (Lymphocytic choriomeningitis virus (strain Armstrong)), sequence (P09992 whole entry, looked up): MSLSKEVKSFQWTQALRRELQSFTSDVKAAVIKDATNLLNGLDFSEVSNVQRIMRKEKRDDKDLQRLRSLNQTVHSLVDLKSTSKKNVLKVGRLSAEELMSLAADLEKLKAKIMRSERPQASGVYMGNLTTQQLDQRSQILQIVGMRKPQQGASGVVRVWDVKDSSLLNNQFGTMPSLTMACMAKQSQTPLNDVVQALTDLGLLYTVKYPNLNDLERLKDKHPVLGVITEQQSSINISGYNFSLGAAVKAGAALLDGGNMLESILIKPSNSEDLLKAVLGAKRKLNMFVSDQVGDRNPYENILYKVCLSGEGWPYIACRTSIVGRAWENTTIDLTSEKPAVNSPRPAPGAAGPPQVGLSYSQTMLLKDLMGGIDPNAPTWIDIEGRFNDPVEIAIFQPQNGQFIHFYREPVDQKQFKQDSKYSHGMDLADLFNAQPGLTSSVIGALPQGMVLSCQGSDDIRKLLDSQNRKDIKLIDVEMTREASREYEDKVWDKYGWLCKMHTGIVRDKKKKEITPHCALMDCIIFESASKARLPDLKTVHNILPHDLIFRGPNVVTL
Nuclear receptor subfamily 1 group I member 3 (Homo sapiens), sequence (Q14994 whole entry, looked up): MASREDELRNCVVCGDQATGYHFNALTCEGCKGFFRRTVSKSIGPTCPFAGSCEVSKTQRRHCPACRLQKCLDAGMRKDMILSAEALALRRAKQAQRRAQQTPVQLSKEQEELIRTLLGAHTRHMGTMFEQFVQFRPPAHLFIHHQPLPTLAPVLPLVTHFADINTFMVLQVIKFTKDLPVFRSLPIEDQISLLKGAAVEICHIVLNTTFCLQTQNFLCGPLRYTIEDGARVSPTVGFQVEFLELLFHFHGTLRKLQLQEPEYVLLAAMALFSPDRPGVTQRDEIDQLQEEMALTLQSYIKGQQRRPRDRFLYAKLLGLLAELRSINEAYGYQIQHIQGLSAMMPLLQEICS

Take `Cc1cc(O)c2c(c1)O[C@@]1(C)CC[C@H]3C(C)(C)CCCC34CO[C@@H]2[C@H]41` (stereo not given in full): the Potency result in experiment [1] was “inactive”.

With `CC(=O)O[C@H]1C[C@@H]2CC[C@H]3[C@H]4C[C@H]([N+]5(C)CCCCC5)[C@@H](OC(C)=O)[C@@]4(C)CC[C@@H]3[C@@]2(C)C[C@H]1[N+]1(C)CCCCC1`, the parasite growth, % of DMSO control in experiment [2] amounted to 73.3%. In experiment [3], this compound registered a parasite growth remaining, % of DMSO control (lower = more inhibition) of 88%. This compound also displayed a parasite growth, % of control (lower = inhibition) in experiment [4] of 58.4%. The Potency result in [5], in experiment [6], in [7], in experiment [8], in [9] and in experiment [11] was “inactive” each time. Also, the Potency entry in [13] and in experiment [14] was “inactive” in each case. Also, the compound was classed as inactive in experiment [10] and in experiment [12]. In addition, in [14], the activity change, negative = inhibition was -10.4%.

As to `CC(C=CC=C(C)C=CC1=C(C)CCCC1(C)C)=CC=CC=C(C)C=CC=C(C)C=CC1=C(C)CCCC1(C)C`, the Potency result in experiment [5], in experiment [6], in [7] and in experiment [8] was “inactive” each time. In addition, the outcome in experiment [9] is “inactive [at 0.573 µM]”; in experiment [10] it was “inactive [at 0.573 µM]”; in experiment [11] it was “inactive [at 0.573 µM]”; in experiment [13], “inactive [at 0.702 µM]”. Besides, the activity change, negative = cytotoxicity in experiment [12] is 0.415% [at 0.573 µM] (inactive). Further, the activity change, negative = inhibition in [14] was -7.48% [at 0.702 µM].

For `CO[C@@H]1[C@H](OC(=O)/C=C/C=C/C=C/C=C/C(=O)O)CC[C@]2(CO2)[C@H]1[C@@]1(C)O[C@@H]1CC=C(C)C`, the Potency entry in experiment [5], in experiment [6], in [7], in experiment [8], in [11] and in [13] was “inactive” throughout. Besides, the result in experiment [10] and in experiment [12] was inactive.

As to `CO[C@H]1C(=O)[C@]2(C)[C@@H](OC)C[C@H]3OC[C@@]3(OC(C)=O)[C@H]2[C@H](OC(=O)c2ccccc2)[C@]2(O)C[C@H](OC(=O)[C@H](O)[C@@H](NC(=O)OC(C)(C)C)c3ccccc3)C(C)=C1C2(C)C`, the Potency result in [5], in [6], in experiment [7], in experiment [8], in experiment [9] and in experiment [11] was “inactive” each time. The Potency result in experiment [13] was “inactive”. Also, the compound was classed as inactive in [10] and in experiment [12]. The activity change, negative = inhibition in experiment [14] was -81.7%. The Potency in [15] is 136 nM (active).

Turning to `C[C@]12CCC(=O)C[C@@H]1CC[C@@H]1[C@@H]2CC[C@]2(C)C=CC[C@@H]12`, the Potency result in [5], in experiment [6], in [7], in experiment [8], in [9] and in experiment [11] was “inactive” throughout. The Potency result in [13] was “inactive”. Besides, the compound was called inactive in experiment [10] and in [12]. Moreover, the activity change, negative = inhibition in experiment [14] is -21.9%.

Take `CCCCCCCCCCCC(=O)OCC(O)CO` (stereo not given): the Potency result in experiment [5], in [6], in [7], in [8], in experiment [9] and in experiment [11] was “inactive” each time. In addition, the Potency entry in experiment [13], in experiment [14] and in [16] was “inactive” in each case. Besides, the compound was classed as inactive in experiment [10] and in [12].
